High-throughput results from PubChem.
HepG2 tox = HepG2 cytotoxicity, counter-screen for TGF-b inhibitors | HepG2 CAGA-GFP viability, ATP luminescence, 18 h | Potency, µM (titrated, usually from 46.1 µM), actives largely listed as cytotoxic | 410,000 tested, 0.76% active | AID 588856
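CellTiter-Glo luminescence gave cytotoxicity after 18 hours at 37 degrees C. The cells were HepG2 CAGA-GFP in 1% FBS DMEM, stimulated with 500 pg/mL TGF-beta after compound addition. %Activity was normalised to no-cell wells (complete cell-killing) and DMSO (no toxicity), and curves were fitted and classified.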
ATXN viability = cell viability loss in ATXN counter-screen. Potency, µM (highest dose often 56.7 µM), hits mostly cytotoxic. S2 cells (HEK-293 line with an ATXN2-luciferase reporter) viability, CellTiter-Fluor protease fluorescence, 24 h. 400,000 tested, 0.49% active; note: nearly all actives have a fitted effect of over 40% in size
DRD3 antagonist = antagonists of human D3 dopamine receptor. AID 652054. P35462. max response, negative = inhibition, %. D3R cells, DiscoveRx beta-arrestin luminescence, antagonist mode; stronger effect = lower value. 360,000 tested, 2.5% active; in the data active = max response below about -50%; inconclusive = no clear call, values can overlap the other calls
Target sequence (P35462 whole entry, looked up): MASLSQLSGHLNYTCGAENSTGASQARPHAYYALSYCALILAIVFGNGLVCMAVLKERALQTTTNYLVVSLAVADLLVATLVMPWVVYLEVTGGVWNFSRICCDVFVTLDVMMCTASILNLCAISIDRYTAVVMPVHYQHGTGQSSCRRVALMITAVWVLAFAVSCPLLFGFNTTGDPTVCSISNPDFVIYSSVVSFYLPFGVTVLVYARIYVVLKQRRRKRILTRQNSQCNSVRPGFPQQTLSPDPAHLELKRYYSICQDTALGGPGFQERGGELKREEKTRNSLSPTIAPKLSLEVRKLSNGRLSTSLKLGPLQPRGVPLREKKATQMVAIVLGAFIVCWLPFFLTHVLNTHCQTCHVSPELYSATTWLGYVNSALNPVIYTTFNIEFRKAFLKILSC
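Cells plated overnight at 1500 cells/well, then exposed to library compounds with dopamine controls for 90 minutes at 37 degrees C. DiscoveRx reagent added for 30–60 minutes at room temperature; luminescence read, quantitative HTS format.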
ATXN2 expr inh = reduces ATXN2 reporter expression in HEK-293 cells | HEK-293 ATXN2-luciferase reporter, luminescence, 24 h | 360,000 tested, 0.72% active | Potency, µM (series often up to 57 µM), most hits filed as inhibitors | AID 1745845; note: nearly all actives have a fitted effect of over 55% in size
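qHTS (up to 57 uM final) was run with 24 h compound exposure of reporter cells at 37 °C. Each well was multiplexed: SteadyGlo luminescence measured ATXN2-luciferase expression after a fluorogenic Gly-Phe-AFC viability readout (25 uM final).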
D3 ag = agonists of human D3 dopamine receptor | 410,000 tested, 0.58% active | max activation, % | P35462 | AID 652048 | D3R DiscoveRx beta-arrestin cells, luminescence, 90 min; in the data active = max activation above about 30%
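Cells at 1500/well, incubated overnight, then treated with pinned compounds (dopamine as control) for 90 min at 37 degrees C. DiscoveRx reagent added for 30 - 60 minutes at room temperature; luminescence read.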
TGFb inhibitor = inhibitors of TGF-b signaling; HepG2 CAGA-GFP TGF-b/SMAD3 reporter, GFP fluorescence, 18 h; TGF-beta stimulated, 500 pg/mL final; Potency, µM (top dose mostly 46.1 µM), hits mostly inhibitors; AID 588855; 410,000 tested, 1.2% active; note: nearly all actives have a fitted effect of over 65% in size
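Inhibition was scored as loss of TGF-beta-induced (500 pg/mL final, 18 hours, 37 degrees C) GFP in HEPG2 cells carrying a CAGA-GFP reporter, in DMEM with 1% FBS. Well GFP was summed per cell; Activity was normalised to unstimulated and stimulated DMSO wells, then concentration-response fitting.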
Hits are given with their value; 0 = inactive; ? = inconclusive; - = no result shown; [ ] = remark or other dose. Rows were chosen to be rich in hits. Some 4.8% of all compounds tested hit in one or more screens of this group. Unless noted, calls come from the whole dose curve; as a rule, active = well fitted curve in the direction sought with a large enough effect; inconclusive = small, poorly fitted or top-dose-only effect, or another doubt; inactive = no such curve, though single readings can be large; an effect the other way counts as inactive or inconclusive.

SMILES	HepG2 tox	ATXN viability	DRD3 antagonist	ATXN2 expr inh	D3 ag	TGFb inhibitor
O=S(=O)(N/N=C/c1ccc(Cl)cc1)c1ccc(Cc2ncc(C(F)(F)F)cc2Cl)s1	0	?	-73.4	0	0	0
CCOC(=O)c1c(NC(=O)CCCOc2ccc(Cl)cc2)sc2c1CCC2	0	0	-	0	0	0
O=C(Cn1cc2c(n1)CCCC2)NCCCN1CCN(Cc2ccccc2)CC1	0	0	0	0	0	0
O=C(c1ccco1)N1CCN(CC(O)COc2ccc3oc4ccccc4c3c2)CC1 (stereo unspecified)	0	0	0	?	41	?
COc1cccc(/C=C2\SC(=O)N(CCC(=O)NNC(=O)c3ccccc3Cl)C2=O)c1	0	?	0	0	57	0
O=C(Nc1ccc(-c2nc3cc(NC(=O)c4cccs4)ccc3o2)cc1)c1cccs1	0	16µM	0	10µM	0	0
Cc1nc(SCC(=O)c2ccc(Cl)cc2)c([N+](=O)[O-])[nH]1	0	-	-66	-	0	?
O=C(Nc1nnc(-c2ccccc2)s1)c1cc(S(=O)(=O)N2CCOCC2)c(Cl)cc1Cl	0	0	-70	?	0	0
O=C(c1ccc(Cn2cc(Br)cn2)o1)n1cccn1	0	0	-51.7	0	0	0
Cc1onc(-c2ccccc2Cl)c1C(=O)Nc1sc2c(c1C#N)CCC2	0	-	0	-	0	?
C[C@@H]1CN([C@H](C)CO)C(=O)c2c(c3ccccc3n2C)-c2ccccc2CO[C@H]1CN(C)Cc1ccc(C(F)(F)F)cc1	20µM	28µM	0	?	0	?
CN(C)c1cc(C(F)(F)F)nc(-c2ccccn2)n1	0	0	0	0	0	0
CC(=O)Nc1ccc(CNc2nc(NC(C)C)nc3cc(-c4ccccc4)sc23)cc1	0	?	0	22µM	0	?
C=CCc1ccc(OCC(O)CN2CCN(c3ccccc3OC)CC2)c(OC)c1 (stereo unspecified)	0	0	-103.0	0	0	?
COc1ccc(-c2cn3cccnc3n2)cc1NC(=O)Nc1cc(C)ccc1C	0	?	-	?	0	0
C=C1CCC[C@]2(C)C[C@H]3OC(=O)C(CNC(C)CCCC(C)C)[C@H]3CC12 (stereo partly specified)	0	?	0	?	0	11.2µM
O=C(CS(=O)(=O)c1cccc2nsnc12)NCc1ccccc1	0	0	-	0	0	0
COc1cc(=O)n2c(c1C(=O)NC(C)c1ccco1)CCN(CC=C(C)C)CC2 (stereo unspecified)	-	0	-	-	-	-
COc1cc(NC(=O)CSc2cc(=O)n(C)c3ccccc23)cc(OC)c1OC	0	0	-	0	0	0
COc1ccc([C@H]2C[C@H](O)[C@@H](n3cc(-c4ccc(F)cc4)nn3)CN2C(=O)c2cccs2)cc1	0	0	0	0	71.0	0
O=C(NCCc1ccc(Cl)cc1)c1c2c(nc3ccccc13)C(=O)N(C1CCCCC1)C2	0	-	-	-	0	0
COc1ccc(CNc2ccc3cc(S(=O)(=O)N4CCCCC4)ccc3n2)cc1	0	?	-	0	0	0
Cc1noc(C)c1S(=O)(=O)N1CCCC(C(=O)Nc2ccc(C(C)C)cc2)C1 (stereo unspecified)	0	0	-	0	0	0
C=CCc1ccccc1OCCNCCCOC	0	0	-102.1	0	0	0
CCOC(=O)c1c(C)[nH]c(C(=O)COC(=O)C2(C)CC2(Cl)Cl)c1C (stereo unspecified)	0	0	0	0	45	0
SMILES	HepG2 tox	ATXN viability	DRD3 antagonist	ATXN2 expr inh	D3 ag	TGFb inhibitor
CCN1C(=NCc2cccc(C(F)(F)F)c2)N[C@@H](c2cccc(C(F)(F)F)c2)C(C(=O)OC)=C1C	0	-	-	-	-	3.55µM
O=C(NC(c1ccc(F)cc1)c1ccc2ccccc2n1)C1CCN(CCOc2ccc(F)cc2)CC1 (stereo unspecified)	15.8µM	15.8µM	?	28.2µM	0	11.2µM
CCOc1ccc(C2C(C(=O)Nc3ccccc3C)=C(C)Nc3nnnn32)cc1 (stereo unspecified)	0	0	-	0	0	0
CS(=O)(=O)c1ccc(-c2sc3ccccc3c2C#CCCO)cc1	0	?	0	?	0	11µM
O=C(NC(c1ccc(F)cc1)c1ccc2ccccc2n1)C1CCN(CCOc2ccc(Cl)cc2Cl)CC1 (stereo unspecified)	11.2µM	-	0	?	0	?
C=CCNc1nc(NCCCN2CCCC2=O)c2sc(-c3ccccc3)cc2n1	0	0	0	0	0	?
COCCn1c(CNC(=O)c2ccccc2C)nc2cccnc21	0	-	-	-	0	0
COc1ccc(S(=O)(=O)Nc2cc(SCC(=O)O)c(O)c3ccccc23)cc1	0	?	0	-	0	11µM
O=C(Nc1c2c(nn1-c1ccccc1)CS(=O)C2)c1ccc(S(=O)(=O)N2CCOCC2)cc1 (stereo unspecified)	0	0	0	-	0	0
CC1CCN(CCCOc2ccc(OCc3ccccc3)cc2)CC1	0	?	-70	0	0	0
Cc1cc2ccc3ccccc3c2cc1CN(C)C	0	0	0	0	0	16µM
O=C(N/N=C/c1cc(Br)c(O)c(Br)c1O)c1cccnc1	0	?	0	-	0	0
CN1CCN(c2nc(-c3cccnc3)nc3ccccc23)CC1	0	0	?	0	0	0
CCO[C@@H]1OC(C(=O)N2CCN(Cc3ccccc3)CC2)=C[C@H](c2ccc(C(F)(F)F)cc2)[C@H]1CCCO	0	?	0	0	0	13µM
CCOC(=O)C1=CCC(c2ccccc2C)N(S(=O)(=O)c2ccc(C)cc2)C1 (stereo unspecified)	0	0	-50	0	0	?
CC(C)N1CCc2c(sc(NC(=O)c3ccc(S(=O)(=O)N4CCOCC4)cc3)c2C(N)=O)C1	0	?	0	0	0	0
O=C(O)c1cccc(-c2nnn(Cc3ccccc3)n2)c1	0	0	?	0	0	0
Cc1oc2c(c(C)cc3oc(=O)c(CC(=O)NCc4ccc(F)cc4)c(C)c32)c1C	0	-	-	-	0	0
Cc1cc(C)c2oc(-c3cccc(NC(=O)c4ccc(Br)o4)c3)nc2c1	0	0	-	0	0	0
Cc1c(Cl)cccc1NC(=O)CCCCCN1C(=O)CCC1=O	0	0	0	0	0	0
CCCCCCN1C[C@H](n2cc(C3CC3)nn2)[C@@H](O)C[C@@H]1c1ccc(C)cc1	16µM	-	0	?	0	14µM
CN(Cc1ccccc1)/[N+]([O-])=N/Oc1ccc([N+](=O)[O-])cc1[N+](=O)[O-]	0	-	-	-	-	?
Cc1cc(C(=O)Nc2ccc3c(c2)OCCO3)ccc1[N+](=O)[O-]	0	?	-62.5	-	0	0
CCOC(=O)c1cc(-c2ccccc2)n(-c2cccc(C(=O)Nc3cccc(SC)c3)c2)c1C	0	-	-	-	0	0
Cc1ccccc1C(=O)N1CCc2c(cnc(C)c2CNC(=O)CN2CCCCC2)C1	-	0	-	-	-	-
Cc1cc(C(=O)c2ccc(C(C)(C)C)cc2)c(NC(=O)CCl)s1	0	?	0	?	0	15.8µM
COc1ccc(C(=O)Nc2nc3n(n2)C(c2ccc(F)cc2)C=C(c2ccc(Cl)cc2)N3)cc1 (stereo unspecified)	0	-	-	0	0	0
CCc1ccccc1NC(=O)Nc1ccc2c(c1)N(CC)C(=O)c1ccccc1S2	0	-	-	-	0	11.2µM
